Most compounds without a hit are left out; they make up all but 19% or so of the library.
RORg inh – blocks mouse ROR gamma transcriptional activity; P51450; 5.4% of 310,000 active; Potency, µM (top dose mostly 53.6 µM), inactives show at the highest dose activity change, negative = inhibition, most hits filed as inhibitors; AID 2551; Drosophila S2 Gal4-RORgamma UAS-luciferase reporter, 20 h; further: nearly all actives have a fitted effect of over 60% in size
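Schneider cells (Drosophila), stable Gal4 DBD–ROR gamma + UAS-luc; 1 hr cmpd preincubation; Cu2+ induction 700 uM final; 20 hr ambient; luminescence.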
DT40 TDP1 CPT – DT40-hTDP1 cell growth loss with CPT | chicken DT40 Tdp1-/-;hTDP1 cells + 20 nM CPT, ATP luminescence, 48 h | 12% of 420,000 active | Potency, µM (doses to about 46.2 µM), without a hit: top-dose activity change, negative = growth inhibition, hits mostly inhibitors | AID 686979; further: nearly all actives have a fitted effect of over 55% in size
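Chicken DT40 Tdp1-/- cells complemented with human TDP1, 400 cells/well, exposed to compounds plus 20 nM camptothecin for at least 48 h at 37 C; viability read as ATP content by CellTiter-Glo luminescence.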
VP16 counter – inhibits Gal4-VP16 luciferase reporter, ROR gamma counter-screen; 3.5% of 310,000 active; Potency, µM (titrated, usually from 53.6 µM), for the others: at the top dose activity, negative = inhibition, usual class: inhibitors; Drosophila S2 Gal4-VP16 UAS-luciferase, luminescence, 20 h; AID 2546;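 further: Gal4-VP16 expression switched on by copper sulfate through the metallothionein promoter; nearly all actives have a fitted effect of over 50% in size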
TDP1 block – inhibitors of human tyrosyl-DNA phosphodiesterase TDP1 | Potency, µM (top dose mostly 130 µM), for inactives: at the top dose activity change, negative = inhibition, hits mostly inhibitors | 0.28% of 350,000 active | AID 485290 | recombinant TDP1, AlphaScreen DNA substrate cleavage | Q9NUW8; further: nearly all actives have a fitted effect of over 40% in size
Target sequence (Q9NUW8 whole entry, looked up): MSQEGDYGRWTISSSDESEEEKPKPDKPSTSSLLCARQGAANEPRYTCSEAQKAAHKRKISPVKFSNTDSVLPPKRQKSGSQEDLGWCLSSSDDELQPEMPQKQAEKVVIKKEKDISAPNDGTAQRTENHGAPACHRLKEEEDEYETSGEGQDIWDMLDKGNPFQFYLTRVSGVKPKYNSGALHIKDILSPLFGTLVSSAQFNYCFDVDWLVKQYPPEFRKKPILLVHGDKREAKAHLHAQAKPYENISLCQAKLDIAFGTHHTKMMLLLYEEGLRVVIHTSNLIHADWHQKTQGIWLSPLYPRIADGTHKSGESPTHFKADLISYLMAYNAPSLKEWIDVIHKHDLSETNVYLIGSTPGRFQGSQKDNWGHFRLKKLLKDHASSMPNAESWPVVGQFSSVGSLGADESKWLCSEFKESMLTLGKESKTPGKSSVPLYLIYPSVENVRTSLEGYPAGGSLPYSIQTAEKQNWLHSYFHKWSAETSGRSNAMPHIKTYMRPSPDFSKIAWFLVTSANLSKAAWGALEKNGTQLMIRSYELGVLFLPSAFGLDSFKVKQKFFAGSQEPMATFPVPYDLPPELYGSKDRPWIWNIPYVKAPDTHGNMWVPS
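Recombinant human Tdp1 (E. coli-expressed, 1 nM final) preincubated with compounds 15 min at room temperature, then 5'-biotin/3'-phosphotyrosine-FITC DNA substrate (15 nM final) added for 5 min. AlphaScreen beads (10 ug/ml final) added 10 min; cleavage lowers signal.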
TDP1 cell noCPT – qHTS for Inhibitors of human tyrosyl-DNA phosphodiesterase 1 (TDP1): qHTS in cells in absence of CPT. DT40 Tdp1-/- hTDP1 cells, no CPT, ATP luminescence, 48 h. Potency, µM (top dose mostly 46.2 µM), for inactives: top-dose activity change, negative = growth inhibition, hits mostly inhibitors. 15% of 420,000 active. AID 686978, 2013; further: nearly all actives have a fitted effect of over 55% in size
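Seeded 400 DT40-hTDP1 cells/well (vehicle DMSO, no 20 nM CPT); pinned compounds; ≥48 hr at 37 °C; CellTiter-Glo luminescence as viability measure.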
* hit, by the source's call; u = inconclusive; x = not tested or not shown; [ ] = another dose, or the depositor's remark. The call rests on the fitted dose curve; in most records, active means well fitted curve in the direction sought with a large enough effect; inconclusive means small, poorly fitted or top-dose-only effect, or another doubt; inactive means no such curve, though single readings can be large; an effect the other way counts as inactive or inconclusive. On the % scale 0 is the no-effect control and ±100 the full control effect; potency means the concentration at half of the fitted maximal effect.

SMILES | RORg inh | DT40 TDP1 CPT | VP16 counter | TDP1 block | TDP1 cell noCPT
Cc1cc(C)nc(NC(=S)Nc2cccc(F)c2)c1 | 1.8µM* | 4% | 7.1µM* | 5% | -1%
Cc1cnc(C)c(-c2ccc(F)c3c2OC(CNC(=O)Cc2c(C)[nH]c4ccccc24)C3)n1 (stereo not drawn) | x | -4% | x | x | -30%
COc1ccc(S(=O)(=O)NCC2CCCN(C(=O)c3sccc3C)C2)cc1 (stereo not drawn) | 27% | -29% | 20% | 2% | -2%
CCCNC(=O)C1(C)CCN(Cc2cccc(OC(=O)c3ccccc3)c2)C1 (stereo not drawn) | x | -6% | x | x | 1%
Cc1ccc(NC(=O)C2CCN(S(=O)(=O)c3ccc4c(c3)NC(=O)CO4)CC2)cc1 | 21% | 3% | 10% | 2% | u
CCOc1cccc(C(=O)Nc2nccs2)c1 | u | -12% | u | 1% | -3%
Cc1cccc(C)c1NC(=O)C(=O)NCC1CCCN1S(=O)(=O)c1cccs1 (stereo not drawn) | x | u | x | x | 12µM*
CCOC(=O)c1ccc2c(c1)n(CC)c(/C=C/Nc1ccccc1)[n+]2CC | -3% | 18µM* | -11% | 4% | 12µM*
COc1ccc(Cl)cc1S(=O)(=O)N1CCN(C(=O)c2cc(-c3ccc(Br)cc3)n[nH]2)CC1 | x | 12µM* | x | 5% | 9.2µM*
CCOC(=O)c1cnc2ccc(OC(F)(F)F)cc2c1Nc1ccccc1C(=O)O | x | u | x | 11% | 15µM*
CC(C)CNC(=O)CSc1nnc(-c2ccccn2)n1Cc1ccccc1 | u | -4% | -1% | 0% | -12%
Cc1[nH]c2ccccc2c1C1=CC(=O)C=CC1=O | x | 1.6µM* | x | x | 1.8µM*
COc1ccc(Cc2nc3ccc(C(=O)NC(C)Cc4ncccc4C)cc3o2)cc1OC (stereo not drawn) | u | 18µM* | -7% | 3% | u
Cc1c2c(cc3c1[nH]c1ccccc13)C=NCC2 | x | u | x | x | 23µM*
NC(=O)[C@H]1CC2(CC(c3cccc(NC(=O)COc4ccc(Cl)cc4)c3)=NO2)CN1C(=O)C(c1ccccc1)c1ccccc1 (stereo partly drawn) | 45% | 6.5µM* | 4% | 4% | 13µM*
COc1ccc(NC(=O)C2CCCN(c3cnccn3)C2)cc1 (stereo not drawn) | -11% | 15% | 7% | 6% | -6%
COc1ccc(/C=C(\C#N)c2nc(-c3cc4ccccc4oc3=O)cs2)cc1OC | x | 4% | x | 1%[12.3 µM] | -3%
O=CN/C=C/c1cc(O)ccc1O | 11µM* | 4.1µM* | 16µM* | 7.9µM* | 4.6µM*
Cc1ccc(-c2ccc(/C=N/N3C(=O)C4C5C=CC(CC5)C4C3=O)o2)c([N+](=O)[O-])c1 (stereo not drawn) | 27% | 18µM* | -10% | 9% | u
O=C(CCl)N(C/C=C/c1ccccc1)c1ccc2c(c1)OCCO2 | 13µM* | 3.7µM* | u | 5% | 6.5µM*
CC(=O)Oc1ccc(/C=C/C(=O)CC2OC(Oc3cc(OC(C)=O)c4c(c3)O[C@@H](c3ccc(OC(C)=O)cc3)CC4=O)C(OC(C)=O)C(OC(C)=O)C2OC(C)=O)cc1 (stereo partly drawn) | 14% | 8.4µM* | 1% | 9%[56.1 µM] | 7.5µM*
CC1CCCN(C(=O)C2CCN(S(=O)(=O)c3cccc4nonc34)CC2)C1 (stereo not drawn) | 0% | 2% | 15% | 1% | -24%
COc1ccc2[nH]c(O)c(N=NC(=N)N)c2c1 | 31% | 0% | -2% | 2% | 1%
CC(=O)NNS(=O)(=O)c1scc(S(=O)(=O)c2ccc(Cl)cc2)c1C | 13% | -1% | 0% | x | 3%
CCCCS(=O)(=O)N1CCCC(C(=O)NCCc2ccccc2)C1 (stereo not drawn) | 1% | -7% | -1% | 1% | -21%
SMILES | RORg inh | DT40 TDP1 CPT | VP16 counter | TDP1 block | TDP1 cell noCPT
CCN1CCN(CCCNC(=O)c2ccc3c(c2)NC(=O)c2ccccc2S3)CC1 | -27% | -25% | -1% | 1% | u
CC(C)CNC(=O)c1cnn2c(C(F)(F)F)cc(C(F)(F)F)nc12 | -5% | -8% | -2% | 9% | -3%
COCCN1C[C@@H](CO)O[C@@H](n2cnc3c(NCc4ccc(F)cc4)ncnc32)C1 | x | -27% | x | x | -11%
COc1cccc2c1OCC/C2=N\NC(=O)COc1ccc(C)cc1 | -3% | 0% | -8% | -4% | -14%
CCc1ccc(NC(=O)N2CCN(c3ccc(F)cc3)CC2)cc1 | -1% | u | 0% | x | 26µM*
O=C(COC(=O)CNC(=O)c1ccccc1)Nc1nnc(-c2ccccc2)o1 | x | -28% | x | -11%[0.505 µM] | 10%
O=C(COc1ccc(F)cc1)Nc1cc(S(=O)(=O)N2CCCCC2)ccc1N1CCCCC1 | x | 13µM* | x | x | 18µM*
COc1ccc(NC(=O)Nc2cc(C)ccn2)cc1 | x | -11% | x | 0% | 8%
C=C1C(CCl)(CCl)C2(Cl)C(Cl)C(Cl)C1(Cl)C2(Cl)Cl (stereo not drawn) | -3% | u | -29% | 6% | u
Cc1cccc(CNc2ccc(S(=O)(=O)N3CCCCC3)cc2)c1 | x | 21µM* | x | -3%[56.1 µM] | u
CCC/C=C/c1ccc(CN2C(C)C(=O)N(Cc3cn(CC4CCCCC4)nn3)CCS2(=O)=O)cc1 (stereo not drawn) | x | u | x | x | 21µM*
O=C(CSc1nc2ccccc2c(=O)n1CCCN1CCOCC1)c1c[nH]c2ccccc12 | 4% | u | -4% | 8% | u
COc1cccc(CN2C(=O)c3ccccc3Sc3ccc(C(=O)N(C)Cc4ccccc4)cc32)c1 | x | u | x | 5% | 18µM*
COc1cc2nc(NC(=O)c3ccc(S(=O)(=O)N4CCc5ccccc54)cc3)sc2cc1OC | x | 21µM* | x | 5% | 15µM*
CCNC(=S)N(CCc1c(C)[nH]c2ccccc12)Cc1cc(OC)c(OC)c(OC)c1 | -20% | 16µM* | u | 9% | 10µM*
CCOC(=O)c1cnc2cc(-c3ccc(Cl)cc3)nn2c1N | 30% | -20% | 20% | 6% | -15%

Source: PubChem BioAssay (National Center for Advancing Translational Sciences (NCATS))
